Assay results reported in PubChem BioAssay AID429 (Emory University Molecular Libraries Screening Center, 2006).
The campaign covered roughly 64,000 compounds. About 220 (0.34%) were called active.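 How the source made its calls: active means inhibition above 50%; inactive means the rest.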 For the sample, actives were picked, then their nearest neighbours and some compounds at random.

molecular target: Heat shock protein HSP 90-alpha (Homo sapiens) (UniProt P07900); test: tumor Hsp90 inhibitors, primary screen, cell lysate, fluorescence polarization, NCI-N417 lysate (AID 429); conditions: NCI-N417 lysate Hsp90, Cy3B-geldanamycin FP displacement; at 30 µM; hits give high values;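 further: 0% = tracer plus lysate wells and 100% = tracer alone without lysate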

Question: For `CC12CCC(C(=O)N(CCC#N)CCC#N)(CC1=O)C2(C)C` (stereo not given), which inhibition is on record?
Answer: The inhibition was -2.19% (inactive).

Question: `COc1cc(Cl)cc(C2NC(=O)NC(C)=C2C(=O)NCc2ccccc2)c1O` (stereo not given) was tested. Which inhibition did it give?
Answer: The inhibition was -1.82% (inactive).

Question: With `COC(=O)c1cc(S(=O)(=O)NC2CCN(Cc3ccccc3)CC2)cn1C` as the compound, how does the inhibition read?
Answer: Its inhibition is -0.68% (inactive).

Question: With `Cc1ccc(S(=O)(=O)N2CCCC2CO)cc1` (stereo not given) as the compound, how does the inhibition read?
Answer: Its inhibition is -1.22% (inactive).

Question: For `CCN(CC)C(=O)CSc1nnc(-c2ccc(S(=O)(=O)NCc3ccccc3Cl)cc2)o1`, which inhibition is on record?
Answer: The inhibition was 1.83% (inactive).

Question: Which inhibition does the source give for `CC(C)Cn1c(N)c(C(=O)NCc2cccs2)c2nc3ccccc3nc21` here?
Answer: The inhibition was -3.05% (inactive).

Question: With `CC1CC2C3CCC4=CC(=O)C=C[C@]4(C)[C@@]3(F)[C@@H](O)C[C@]2(C)[C@@]1(O)C(=O)CO` (stereo not given in full) as the compound, how does the inhibition read?
Answer: The inhibition was 0.93% (inactive).

Question: `CCOC(=O)C1CCCN(Cc2nc(N)nc(Nc3ccc(C)cc3)n2)C1` (stereo not given) was tested. Which inhibition did it give?
Answer: Its inhibition is -6.1% (inactive).

Question: How did the inhibition turn out when `Nn1c(SCC(=O)NC(=O)NC2CCCC2)nnc1-c1ccccc1F` was run?
Answer: The inhibition was -5.58% (inactive).

Question: With `COc1cc(N=C2C=CC(=O)C=C2)c2ncccc2c1` as the compound, how does the inhibition read?
Answer: The inhibition was 3.25% (inactive).

Question: Which inhibition does the source give for `CCCN(CCc1ccccc1)C1CCc2c(O)cccc2C1` (stereo not given) here?
Answer: Its inhibition is -0.71% (inactive).

Question: `CCOC(=O)/C=c1\s/c(=C\c2ccccc2OC)c(=O)n1CC(=O)N1CCOCC1` was tested. Which inhibition did it give?
Answer: The inhibition was -5.13% (inactive).

Question: Which inhibition does the source give for `CC(C)NS(=O)(=O)c1ccc(OCC(=O)Nc2ccc3c(c2)OCCO3)cc1` here?
Answer: The inhibition was -7.01% (inactive).

Question: Which inhibition does the source give for `Cc1ccc(N2CCN(c3ccc(C)cc3)C2c2ccccn2)cc1` here?
Answer: The inhibition was 0.05% (inactive).

Question: For `CCNC(=O)CCc1nc(-c2ccc(C(C)(C)C)cc2)no1`, which inhibition is on record?
Answer: Its inhibition is -1.56% (inactive).

Question: For `O=C1c2oc3ccc(Br)cc3c(=O)c2C(c2cccc(F)c2)N1CCO` (stereo not given), which inhibition is on record?
Answer: Its inhibition is -0.86% (inactive).

Question: For `Cc1noc(C)c1S(=O)(=O)N(CC(=O)Nc1ccc2c(c1)OCCO2)c1ccc(C(C)C)cc1`, which inhibition is on record?
Answer: The inhibition was -1.54% (inactive).

Question: For `CCOC(=O)C1=C(CC)Nc2ccccc2N=C1NC(=O)c1cccc(S(=O)(=O)N2CCCC2)c1`, which inhibition is on record?
Answer: The inhibition was -3.82% (inactive).

Question: For `COc1cc(NC(C)CCCNC(C)C)c2ncccc2c1` (stereo not given), which inhibition is on record?
Answer: Its inhibition is 95.6% (active).

Question: With `CC(=O)Oc1cccc(N2C(=O)CC(Nc3ccc(N4CCOCC4)cc3)C2=O)c1` (stereo not given) as the compound, how does the inhibition read?
Answer: Its inhibition is 10.2% (inactive).

Question: For `CCC(CC)C(=O)Nc1cc(C(=O)OC)cc(C(=O)OC)c1`, which inhibition is on record?
Answer: Its inhibition is -13.5% (inactive).

Question: Which inhibition does the source give for `COc1ccc(-c2nc(CS(=O)CC(=O)N3CCc4ccccc4C3)c(C)o2)cc1` (stereo not given) here?
Answer: The inhibition was 0.64% (inactive).

Question: Which inhibition does the source give for `O=C(O)CSC(NC(=O)c1cccnc1)(C(F)(F)F)C(F)(F)F` here?
Answer: The inhibition was -0.65% (inactive).

Question: Which inhibition does the source give for `CCc1ccc(N(CC)c2ncnc3nc[nH]c23)cc1` here?
Answer: Its inhibition is -2.13% (inactive).

Question: For `CS(=O)(=O)NCc1ccc(C(=O)NCc2ccccc2)cc1`, which inhibition is on record?
Answer: The inhibition was -1.87% (inactive).

Question: `Cc1c(-c2nn(C)c(=O)c3ccccc23)oc2ccc(F)cc2c1=O` was tested. Which inhibition did it give?
Answer: Its inhibition is 89.8% (active).

Question: Which inhibition does the source give for `O=c1nc2s/c(=C\c3ccco3)c(=O)n2nc1Cc1ccccc1` here?
Answer: Its inhibition is -6.3% (inactive).

Question: For `CCOc1cc(CO)ccc1OCC(=O)N1CCCCC1`, which inhibition is on record?
Answer: The inhibition was 1.83% (inactive).

Question: How did the inhibition turn out when `CSCC[C@H](NC(=O)NCCc1ccc(F)cc1)C(=O)O` was run?
Answer: Its inhibition is -0.8% (inactive).

Question: For `NC(=NC(=O)c1ccccc1)C1=C(O)CCC1=O`, which inhibition is on record?
Answer: The inhibition was 0.78% (inactive).
